JMJD2A Tudor inh – blocks the human JMJD2A Tudor domain | AlphaScreen JMJD2A-Tudor / H3K4me3 peptide binding | Potency, µM (doses to about 114 µM), inactives show at the highest dose activity change, negative = inhibition, most hits filed as inhibitors | 4.4% of 390,000 active; further: on the % scale 0 is the no-effect control and ±100 the full control effect; nearly all actives have a fitted effect of over 50% in size
BAZ2B inh – inhibitors of human BAZ2B bromodomain; Q9UIF8; AlphaScreen BAZ2B-H3K14Ac peptide displacement; Potency, µM (doses to about 114 µM), for the others: top-dose activity change, negative = inhibition, hits mostly inhibitors; 4.4% of 360,000 active; AID 504333; further: on the % scale 0 is the no-effect control and ±100 the full control effect; nearly all actives have a fitted effect of over 60% in size
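Inhibition is scored as reduced AlphaScreen emission. The BAZ2B/b-H3(5-23)K14Ac complex (50 nM each) in PBS pH 7.4, 0.01% Tween-20 meets compound (up to 110 uM) for 30 min at RT before bead addition.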
Sfp inh – blocks B. subtilis Sfp PPTase activity. 3.5% of 310,000 active. Q9F4F7. Potency, µM, for the others: largest response in the series, negative = inhibition, most hits filed as inhibitors. Biochemical Sfp PPTase activity, qHTS;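 further: the enzyme is Sfp with the accession as filed and its product quenches rhodamine fluorescence; 0% = enzyme reaction without inhibitor and -100% = no enzyme wells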
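Fluorescence-quenching assay with 15 nM Sfp, 5 uM rhodamine-CoA and 12.5 uM BHQ-2-labelled ybbR peptide in pH 7.6 Hepes/MgCl2 buffer. Enzyme was pre-incubated with compound for 15 min at room temperature. Rate was taken from the 30-min fluorescence change (525/598 nm).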
G9a block – G9a (human) methyltransferase inhibition; Potency, µM (highest dose often 102 µM), inactives show at the top dose activity, negative = inhibition, most hits filed as inhibitors; AID 504332; Q96KQ7; G9a H3K9 monomethylation, AlphaScreen, 2 h; 8.8% of 350,000 active; further: on the % scale 0 is the no-effect control and ±100 the full control effect; nearly all actives have a fitted effect of over 75% in size
Target sequence (Q96KQ7 913-1193 limits assumed): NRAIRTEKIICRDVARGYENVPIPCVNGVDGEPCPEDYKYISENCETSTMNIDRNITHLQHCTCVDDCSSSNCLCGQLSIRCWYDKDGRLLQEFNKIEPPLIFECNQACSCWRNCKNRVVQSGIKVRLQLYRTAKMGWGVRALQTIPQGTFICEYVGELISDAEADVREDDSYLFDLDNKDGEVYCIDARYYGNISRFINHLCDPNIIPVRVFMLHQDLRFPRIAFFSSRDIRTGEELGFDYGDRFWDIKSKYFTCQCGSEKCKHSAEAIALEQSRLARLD
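Compounds were preincubated with 20 nM G9a for 15 min, after which biotinylated H3K9 peptide (500 nM) and SAM (20 uM) started a 2 h room-temperature reaction. Monomethylated product was quantified by antibody-based AlphaScreen chemiluminescence.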
HP1b chromo inh – HP1-beta chromodomain-methylated histone interaction inhibition; P83916; AlphaScreen HP1-beta / biotin-H3K9me3 peptide binding; Potency, µM (titrated, usually from 114 µM), for inactives: at the top dose activity change, negative = inhibition, actives largely listed as inhibitors; 0.56% of 390,000 active; AID 540317; further: nearly all actives have a fitted effect of over 70% in size
Target sequence (P83916 whole entry, looked up): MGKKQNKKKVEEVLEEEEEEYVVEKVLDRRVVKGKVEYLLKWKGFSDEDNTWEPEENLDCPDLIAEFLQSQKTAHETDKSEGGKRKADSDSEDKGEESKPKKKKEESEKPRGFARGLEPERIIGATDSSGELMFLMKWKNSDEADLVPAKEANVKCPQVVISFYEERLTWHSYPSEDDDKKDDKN
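HP1-beta protein (50 nM final) preincubated 30 min at room temperature with biotinylated H3(1-18)K9me3 peptide (50 nM) in PBS pH 7.4, 0.01% Tween-20, then compound added for 30 min. AlphaScreen streptavidin donor/nickel chelate acceptor beads (10 ug/mL final), 30 min dark, luminescence read.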
* hit, by the source's call; ? = inconclusive; nt = no result given; [ ] = another dose, or the depositor's remark. Compounds with a hit are over-represented: about 12% of the library has one in this group of screens. The call rests on the fitted dose curve; in most records, active means well fitted curve in the direction sought with a large enough effect; inconclusive means small, poorly fitted or top-dose-only effect, or another doubt; inactive means no such curve, though single readings can be large; an effect the other way counts as inactive or inconclusive. Potency means the concentration at half of the fitted maximal effect.

SMILES	JMJD2A Tudor inh	BAZ2B inh	Sfp inh	G9a block	HP1b chromo inh
CN1C(=O)C2(c3ccccc31)N(C)CC(c1ccccn1)C21SC(=S)N(Cc2ccco2)C1=O (centres undefined)	28µM*	22µM*	-4%	nt	?
NS(=O)(=O)c1ccc(CCNC(=O)Cc2ccc(S(=O)(=O)N3CCCC3)s2)cc1	?	56µM*	7%	-33%[59 µM]	?
CCOC(=O)N1CCC(Nc2c(-c3ccccc3)c(=O)c2=O)CC1	-18%	-14%	18%	56µM*	14%
COc1cccc(NC(=O)C2CCN(S(=O)(=O)c3ccc4c(c3)NC(=O)C(C)S4)CC2)c1 (centres undefined)	-21%	-17%	18%	26%	28%
O=S(=O)(c1ccc2nnn(OCc3ccccc3)c2c1)N1CCOCC1	-10%	7%	nt	?	14%
CNc1nc(-c2ccc([N+](=O)[O-])cc2)cs1	-13%	9%	-12%	-38%[59 µM]	0%
CC(=O)N1C(=O)N(C)C2C1N(C)C(=O)N2C(C)=O (centres undefined)	nt	12%	3%	-2%[59 µM]	nt
C/C(CCC1CC(C)(C)OC1=O)=N\NC(N)=S (centres undefined)	79µM*	?	45µM*	8.9µM*	-8%
Cn1c(CNC(=O)c2cccs2)n[nH]c1=S	14µM*	8%	-12%	28µM*	15%
COc1ccc2c(C)c(CCC(=O)NCCc3ccc(Cl)cc3)c(=O)oc2c1	-17%	-5%	nt	0%[59 µM]	22%
O=[N+]([O-])c1ccc(Cl)c(CN2CCC(O)CC2)c1	10µM*	56µM*	50µM*	7.9µM*	45µM*
CCN1CCCC1CNC(=O)c1cc2c(-c3cccc(OC)c3)nn(C)c2s1 (centres undefined)	-3%	4%	10%	13%[12.7 µM]	27%
COc1ccccc1NCCC(=O)OCC(=O)Nc1cccc(S(=O)(=O)N(C)C)c1	?	-36%	nt	11%[12.7 µM]	-2%
COc1cccc(OC)c1OCCCCCc1c(C)n[nH]c1C	-4%	-8%	7%	50µM*	33%
COC(=O)CCCC[C@@H]1SC[C@@H]2NC(=O)N[C@@H]21	nt	nt	14%	nt	nt
CC(CC(C)C(=O)N1CCOCCN(C(=O)C(C)CC(C)C(=O)O)CCOCC1)C(=O)O (centres undefined)	-17%	2%	13%	?	27%
COC(=O)c1c(-c2ccc(S(C)(=O)=O)cc2)sc2ccc(OC)cc12	45µM*	nt	nt	nt	11%
Cc1ccc(S(=O)(=O)N(Cc2ccccc2)c2ccccc2C(=O)Nc2ccccc2C(=O)NCc2ccco2)cc1	-20%	-26%	14%	-36%[59 µM]	35%
CC(C)NCC(O)COCCOc1ccc(Br)cc1 (centres undefined)	-9%	6%	26%	-8%[59 µM]	21%
CC(C)(C)C(=O)/C(C#N)=C/c1cccs1	-16%	-27%	8%	2%	-5%
Cc1cccc(-n2c(-c3csc(C)c3C)n[nH]c2=S)c1	22µM*	-11%	2%	1.1µM*	-2%
CCCOc1ccc(CNCCCOCC)cc1OC	0.79µM*	-36%	-7%	-31%	?
Cc1ccc(S(=O)(=O)N2CCN(C(=O)CCc3c[nH]c4ccccc34)CC2)c(C)c1	-30%	-11%	nt	8.9µM*	18%
CCOC(=O)N1CCN(C(=O)CSc2nc3c(cnn3-c3ccc(C)cc3)c(=O)[nH]2)CC1	-8%	-1%	6%	?	53%
CN(c1ccccc1C(=O)O)S(=O)(=O)c1ccc2[nH]c(=O)[nH]c2c1	-6%	1%	21%	6%	28%
SMILES	JMJD2A Tudor inh	BAZ2B inh	Sfp inh	G9a block	HP1b chromo inh
Cc1ccc(CCN2CC(C(=O)NC(C)C)CC2=O)cc1 (centres undefined)	-20%	-15%	9%	23%	41%
O=C(CN1CCCC1)Nc1ccccc1Cl	1%	?	10%	3%	32%
COc1ccc(C(CNC(=O)Cc2ccccc2F)N2CCCCC2)cc1 (centres undefined)	-3%	-6%	2%	55%	22%
CN(C)CCN1C(=O)C(O)=C(C(=O)c2cc3ccccc3o2)C1c1ccc(N(C)C)cc1 (centres undefined)	?	?	-27%	50µM*	20%
Cn1c(=O)[nH]c(NC2CCCCC2)c(N=O)c1=O	89µM*	?	-3%	?	45%
C1=CC2CC1CC2CN1CCN(Cc2ccccc2)CC1 (centres undefined)	1.1µM*	23%	79µM*	2µM*	?
O=C(O)c1cc(-c2ccc(/C=N/N3C(=O)C4C5C=CC(CC5)C4C3=O)o2)ccc1Cl (centres undefined)	0%	-15%	9%	-36%	22%
CNC(=O)N(O)C1N(c2ccccc2)C(=S)SC1(C)C (centres undefined)	1%	-3%	24%	-9%[59 µM]	18%
Cc1ccc(NC(=O)CSc2nc3ccc(NC(=O)c4ccco4)cc3s2)cc1	-35%	79µM*	nt	?	13%
CCCCn1c(N)c(N(CCOC)C(=O)COC(=O)c2ccccc2OCC)c(=O)[nH]c1=O	-9%	-12%	17%	51%	19%
Cc1ccc(C)c(NC2=C(c3ccc(C(F)(F)F)cc3)C(=O)c3ccccc32)c1	?	?	nt	-39%[59 µM]	-20%
COc1cccc(C(=O)CN2CCN(S(=O)(=O)c3ccc(Cl)cc3)CC2)c1	-16%	-17%	nt	10µM*	40%
CC(Oc1ccc(Cl)cc1Cl)C(=O)NC(Cc1ccccc1)C(=O)O (centres undefined)	-4%	nt	nt	nt	37%
NC1=NC2(CCCCC2)N(c2cccc(Cl)c2)C(N)=N1	-9%	10%	14%	17%[12.7 µM]	6%
CN(CCc1ccccc1)C(=O)c1cccc(NC(=O)Cc2cccc(NC(=O)C3CCCN(C(=O)C4CCCCC4)C3)c2)c1 (centres undefined)	-10%	nt	nt	nt	42%
CC(=O)c1ccc2c(c1)C1C=CCC1C(c1ccc(S(=O)(=O)N3CCOCC3)cc1)N2 (centres undefined)	-32%	?	-28%	?	6%
O=C(c1cccnc1)N1C2C=CC(C2)C1(C(F)(F)F)C(F)(F)F (centres undefined)	71µM*	?	5%	-6%[59 µM]	-18%
COc1ccc(/C=C2\SC(=S)N(CC(=O)NC3CCS(=O)(=O)C3)C2=O)cc1 (centres undefined)	-6%	-17%	-8%	6%	45%
COc1ccc(C(=O)Nc2cc(C)c(NC(=O)c3ccccn3)cn2)cc1	-12%	-21%	-17%	45µM*	37%
COc1cc(C(=O)NC2=C(C#N)CCC2)cc(OC)c1OC	-13%	-31%	19%	50µM*	7%
O=C(NCc1ccccc1)c1ccc(CS(=O)(=O)c2ccc(Br)cc2)o1	-9%	-13%	17%	22%	25%
Cc1cc(C)nc(SCc2n[nH]c(=S)n2C)n1	40µM*	12%	-10%	7.1µM*	26%
CCOc1cc(/C=N/Nc2ccc(C(=O)O)cc2)ccc1OC(=O)c1ccccc1C	?	?	-13%	35µM*	7%
N/C(=N/OC(=O)c1cccc([N+](=O)[O-])c1)c1cccc([N+](=O)[O-])c1	-25%	-23%	-1%	?	5%
Cc1nc2ccccn2c1/C(O)=C1\C(=O)C(=O)N(CCN(C)C)C1c1ccco1 (centres undefined)	-17%	-28%	15%	?	26%
COCCN(CCOC)S(=O)(=O)c1ccc(C(=O)Nc2nnc(C3CC3)o2)cc1	10µM*	32µM*	-26%	10%[12.7 µM]	26%
Cc1cc(C(=O)CNCc2ccco2)c(C)n1-c1ccc(F)cc1	3.2µM*	56µM*	-12%	22µM*	?

Screening results as filed in PubChem.
